Test results reported in PubChem BioAssay AID725 (NMMLSC, 2007).
In all, about 1,300 compounds went through this assay and fewer than 10 were called active. Only a sample is shown. A number with no mark means an inactive call. The rule behind the calls is not given here.

Biological target: N-formyl peptide receptor 2 (Homo sapiens) (UniProt P25090)
Test: FPRL1 fluorescent ligand binding inhibitors, primary screen, selectivity assay for FPR ligand SAR project, cell-based, flow cytometry, HTS counterscreen (AID 725)
Settings: FPRL1-expressing cells, hits give high values, concentration not given here

Sequence of N-formyl peptide receptor 2 (Homo sapiens) (P25090 whole entry, looked up): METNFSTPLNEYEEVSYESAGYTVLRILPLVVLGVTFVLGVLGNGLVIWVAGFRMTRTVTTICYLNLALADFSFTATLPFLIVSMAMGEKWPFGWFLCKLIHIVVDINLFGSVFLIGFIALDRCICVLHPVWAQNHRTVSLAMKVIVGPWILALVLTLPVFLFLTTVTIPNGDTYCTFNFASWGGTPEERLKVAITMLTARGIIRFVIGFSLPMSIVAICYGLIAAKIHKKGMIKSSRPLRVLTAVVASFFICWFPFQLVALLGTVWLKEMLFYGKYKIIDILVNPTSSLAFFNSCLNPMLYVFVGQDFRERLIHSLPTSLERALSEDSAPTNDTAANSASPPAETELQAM

First: CCOC(=O)c1sc(N2C(=O)C(=O)/C(=C(/O)c3ccccc3)C2c2ccc(O)c(OC)c2)nc1C (stereo not drawn)
Second: COc1ccc(OC)c(C2/C(=C(\O)c3ccccc3)C(=O)C(=O)N2CCC(=O)O)c1 (stereo not drawn)
The inhibition of the first is higher: 0.2% for the first, -4.7% for the second.

First: COC(=O)c1c(NC(=O)c2ccc(F)cc2)sc2c1CCC2
Second: COC(=O)c1c(NC(=O)c2ccc(Cl)c(Cl)c2)sc2c1CCCC2
The inhibition of the first is lower: -10.9% for the first, -2.7% for the second.

First: Cc1ccc(C2CC(c3ccccc3)n3ncnc3N2C(=O)c2ccccc2)cc1 (stereo not drawn)
Second: C=CCN1C(=O)C2C(c3ccccc3)C=CC(c3ccccc3)C2C1=O (stereo not drawn)
The inhibition of the first is lower: -21.4% for the first, -6.2% for the second.

First: CC(O)CN1C(=O)C(=O)/C(=C(\O)c2ccccc2)C1c1cccnc1 (stereo not drawn)
Second: O=C1C(=O)N(Cc2cccnc2)C(c2cccc(Br)c2)/C1=C(\O)c1ccccc1 (stereo not drawn)
The inhibition of the first is lower: 1.7% for the first, 4.9% for the second.

Compared with `COc1ccccc1C1CC(=O)NC2=C1C(=O)CC(c1ccccc1Cl)C2` (stereo not drawn), `COc1ccccc1C1/C(=C(\O)c2ccccc2)C(=O)C(=O)N1c1ccc(C)c(Cl)c1` (stereo not drawn) is lower in inhibition: 0.3% for the first, -1.5% for the second.

First: COc1ccc(C2C(C(=O)c3cc4ccccc4o3)=C(O)C(=O)N2CCN(C)C)cc1OC (stereo not drawn)
Second: COc1cc(C2C(C(=O)c3cc4ccccc4o3)=C(O)C(=O)N2CCN(C)C)ccc1O (stereo not drawn)
The inhibition of the first is higher: 9.3% for the first, -0.3% for the second.

Compared with `COC(=O)c1c(NC(=O)c2cccs2)sc(C)c1C`, `CCOC(=O)c1c(NC(=O)c2ccc(OC)cc2)sc(C)c1C` is lower in inhibition: 1.5% for the first, -3.8% for the second.

First: CCCCCCc1cc2c(=O)c(-c3nc4ccccc4n3C)c(C(F)(F)F)oc2cc1O
Second: CCc1cc2c(=O)c(-c3nc4ccccc4s3)c(C)oc2c(CN2CCCCC2)c1O
The inhibition of the first is higher: 3.9% for the first, -7.2% for the second.

Compared with `COc1cccc(OC)c1C(=O)Oc1ccc2c(=O)c(Oc3ccc4ccccc4c3)c(C(F)(F)F)oc2c1`, `CCOC(=O)c1oc2cc(OCc3ccc(F)cc3)ccc2c(=O)c1-c1ccccc1OC` is lower in inhibition: 4.4% for the first, 1.2% for the second.

First: C=CCN1C(=O)C2(/C(=C(/O)c3ccc(C)cc3)C(=O)C(=O)N2CC2CCCO2)c2ccccc21 (stereo not drawn)
Second: Cc1ccc(/C(O)=C2/C(=O)C(=O)NC2c2ccc3c(c2)OCO3)cc1 (stereo not drawn)
The inhibition of the first is lower: 0.9% for the first, 1.1% for the second.

Compared with `CCN(CC)Cc1c(O)ccc2c(=O)c(-c3ccc(OC)c(OC)c3)c(C(F)(F)F)oc12`, `O=c1c(-c2cccc(Cl)c2)c(C(F)(F)F)oc2c(CN3CCOCC3)c(O)ccc12` is higher in inhibition: -8.6% for the first, 3.4% for the second.

First: O=C1C(=O)N(c2nncs2)C(c2cccs2)/C1=C(/O)c1ccc(F)cc1 (stereo not drawn)
Second: Cc1ccc(/C(O)=C2\C(=O)C(=O)N(c3nnc(C)s3)C2c2ccc(Cl)cc2)cc1 (stereo not drawn)
The inhibition of the first is higher: -5.3% for the first, -9.8% for the second.

Going from `CC(C)c1ccc(C2/C(=C(\O)c3ccccc3)C(=O)C(=O)N2CCC(=O)O)cc1` (stereo not drawn) to `COCCN1C(=O)C(=O)/C(=C(/O)c2ccccc2)C1c1ccc(C(C)C)cc1` (stereo not drawn), the inhibition falls from 7.3% to 3.7%.

Going from `CCOC(=O)c1c(CC(C)C)csc1NC(=O)c1ccccc1F` to `CCOC(=O)c1c(NC(=O)c2ccccc2Cl)sc2c1CCC2`, the inhibition rises from -1.5% to 0%.

Going from `COc1ccc(Br)cc1CNC(=O)Cn1ncc2ccccc21` to `COc1ccc(Br)cc1CNC(=O)Cn1c(=O)oc2ccccc21`, the inhibition falls from -17.2% to -20.3%.

Going from `CCCCn1c(=O)c2c(nc3n2CCN3Cc2ccco2)n(C)c1=O` to `CCCCn1c(=O)c2oc3ccccc3c2n(Cc2cccc(C)c2)c1=O`, the inhibition falls from -0.5% to -15.7%.

First: CCc1nn(Cc2ccccc2F)c(=O)c2cc3cc(C)ccc3n12
Second: CC(C)n1c(=O)c2oc3ccccc3c2n(Cc2ccccc2F)c1=O
The inhibition of the first is lower: -0.2% for the first, 11.7% for the second.

Compared with `CCN(CC)C(=O)c1c(NC(=O)c2ccccc2F)sc2c1CCC(C)C2` (stereo not drawn), `CCOC(=O)c1c(NC(=O)c2ccccc2)sc2c1CCC(C)C2` (stereo not drawn) is lower in inhibition: 2.2% for the first, -3.5% for the second.

Compared with `CCOC(=O)c1c(NC(=O)c2ccccc2OCC)sc2c1CCCC2`, `CCOC(=O)c1c(NC(=O)c2csc3c2CCCC3)sc2c1CCCC2` is higher in inhibition: -11.3% for the first, -7% for the second.

First: Cc1ccc(OC(=O)c2ccc(N3C(=O)c4cccc(N)c4C3=O)cc2)cc1C
Second: CCOc1ccc(C2/C(=C(/O)c3ccccc3)C(=O)C(=O)N2c2ccc(C)c(Br)c2)cc1 (stereo not drawn)
The inhibition of the first is lower: -3.5% for the first, 1.2% for the second.

First: CCOC(=O)C1=C(C)N(c2ccc(C)cc2)C(=O)/C1=C\c1ccccc1OC
Second: CCOC(=O)C1=C(C)N(c2ccc(C)c(C)c2)C(=O)/C1=C\c1ccccc1OC
The inhibition of the first is higher: -4.9% for the first, -8.1% for the second.

Compared with `O=C1C(=O)N(CCc2c[nH]c3ccccc23)C(c2cccnc2)/C1=C(/O)c1ccc(Cl)cc1` (stereo not drawn), `Cc1ccc(N2C(=O)C(=O)/C(=C(\O)c3ccc(Cl)cc3)C2c2cccnc2)cc1Br` (stereo not drawn) is higher in inhibition: -0.1% for the first, 4.5% for the second.

First: CCc1ccc(Oc2c(C(F)(F)F)oc3cc(OCC(=O)OC4CCCCC4)ccc3c2=O)cc1
Second: CCOC(=O)N1CCC(c2cc(=O)n3[nH]cc(C(=O)Nc4ccc(OCC)cc4)c3n2)CC1
The inhibition of the first is higher: 1.4% for the first, -5.2% for the second.

First: Cc1sc(NC(=O)C2C3CCC(O3)C2C(=O)O)c(C(N)=O)c1-c1ccc(C(C)C)cc1 (stereo not drawn)
Second: CCOC(=O)c1c(NC(=O)C2C3CCC(O3)C2C(=O)O)sc2c1CCC(CC)C2 (stereo not drawn)
The inhibition of the first is lower: -4.5% for the first, 0.3% for the second.

Going from `O=C1C(=O)N(c2cccc(C(F)(F)F)c2)C(c2ccccc2[N+](=O)[O-])/C1=C(\O)c1ccccc1` (stereo not drawn) to `O=C1C(=O)N(c2cccnc2)C(c2cccc(F)c2)/C1=C(/O)c1ccccc1` (stereo not drawn), the inhibition falls from -1.4% to -1.7%.

Going from `CCOc1ccccc1C(=O)N(Cc1ccc(Cl)cc1)Cc1ccco1` to `O=C(c1ccccc1Br)N(Cc1ccc(F)cc1)Cc1ccco1`, the inhibition rises from -14.6% to -2%.

First: CC(C)OC(=O)c1c(NC(=O)C2CCCCC2)sc2c1CCCC2
Second: NC(=O)c1c(NC(=O)C2CC3CCC2C3)sc2c1CCCC2 (stereo not drawn)
The inhibition of the first is lower: -2.7% for the first, 9% for the second.

Going from `CCOc1ccc(/C(O)=C2\C(=O)C(=O)N(c3nnc(C)s3)C2c2ccc(Br)cc2)cc1` (stereo not drawn) to `CCCCCCN1C(=O)C(=O)/C(=C(/O)c2ccccc2)C1c1ccc(Br)cc1` (stereo not drawn), the inhibition falls from 1.9% to 0.8%.

Going from `COc1ccc(C2C(C(=O)c3cc4ccccc4o3)=C(O)C(=O)N2c2nccs2)cc1` (stereo not drawn) to `CN(C)CCN1C(=O)C(O)=C(C(=O)c2cc3ccccc3o2)C1c1cccc(Oc2ccccc2)c1` (stereo not drawn), the inhibition rises from 1% to 1.3%.

Compared with `Cc1ccc(C2/C(=C(\O)c3ccc(F)cc3)C(=O)C(=O)N2CCN2CCOCC2)o1` (stereo not drawn), `O=C1C(=O)N(CCN2CCOCC2)C(c2ccco2)/C1=C(\O)c1ccc(F)cc1` (stereo not drawn) is lower in inhibition: 5.6% for the first, 5.5% for the second.

First: CN1C(=O)c2ccccc2C(C(=O)N2CCCCC2)C1c1cccs1 (stereo not drawn)
Second: O=C(C1=C(O)C(=O)N(CCN2CCOCC2)C1c1cccs1)c1ccco1 (stereo not drawn)
The inhibition of the first is lower: -3.9% for the first, -2% for the second.

First: Cc1cc(=O)n2[nH]cc(C(=O)O)c2n1
Second: COC(=O)c1c[nH]n2c(=O)c(C(C)C)c(C)nc12
The inhibition of the first is lower: -16.5% for the first, -13.8% for the second.

Compared with `CCN1C(=O)C(O)(CC(=O)c2ccc3c(c2)OCO3)c2ccccc21` (stereo not drawn), `Cc1ccc2c(c1)oc(=O)n2C(=O)COc1ccccc1` is higher in inhibition: -4.3% for the first, 4.9% for the second.

Compared with `CCOC(=O)C1NN=C(C(=O)c2ccc(OC)cc2)C1c1ccccc1` (stereo not drawn), `CCCCCCN1C(=O)C(=O)/C(=C(\O)c2ccccc2)C1c1ccc(C(C)C)cc1` (stereo not drawn) is lower in inhibition: 3.5% for the first, -2.5% for the second.

First: COc1ccc(N2C(=O)CSC2c2ccc(C(C)C)cc2)cc1 (stereo not drawn)
Second: Cc1ccc(N2C(=O)CSC2c2ccc(C(C)(C)C)cc2)cc1F (stereo not drawn)
The inhibition of the first is higher: 4.8% for the first, -16.2% for the second.

Going from `CCCCn1c(=O)c2oc3ccccc3c2n(Cc2ccccc2F)c1=O` to `Cc1ccc(C)c(Cn2c(=O)cc(C)c3c(C)nn(-c4ccccc4)c32)c1`, the inhibition falls from -2.7% to -16.2%.

Going from `CCCN(C(=O)[C@H]1[C@@H]2C[C@@H]3[C@H]1C(=O)O[C@@H]3C2)c1ccccc1OCC` to `CCOc1ccccc1C1C(C#N)=C(SC)NC(=O)C1C(=O)OC` (stereo not drawn), the inhibition falls from 9.1% to 7.1%.

Compared with `Cc1cccc(N2C(=O)CSC2c2cccc(F)c2)c1` (stereo not drawn), `Cc1cc(C)cc(N2C(=O)CSC2c2ccccc2Br)c1` (stereo not drawn) is higher in inhibition: -31.8% for the first, -7.5% for the second.

First: CCN1C(=O)C(=C2CCCC2)N(CC)C1=O
Second: CCOC(=O)c1cnn2c(=O)c3c(n(CC)c12)CCN(Cc1ccc(OC)cc1)C3
The inhibition of the first is higher: 8% for the first, 1.3% for the second.

Going from `COc1cc(C)nc(N(CCC(C)C)S(=O)(=O)c2ccc(C)cc2)n1` to `Cc1ccc(S(=O)(=O)NC(CC(=O)O)c2cccc(Cl)c2)c(C)c1` (stereo not drawn), the inhibition rises from -7.7% to -6.5%.

Going from `CC(c1cccs1)N(Cc1ccco1)C(=S)Nc1ccccc1Cl` (stereo not drawn) to `O=C(c1ccc(Br)cc1)N(Cc1ccco1)Cc1ccccc1F`, the inhibition rises from 10.4% to 27.5%.

First: COc1ccccc1C(CC(=O)NCc1cccs1)n1cccc1 (stereo not drawn)
Second: Cc1nnc(N2C(=O)C(O)=C(C(=O)c3cccs3)C2c2ccccc2)s1 (stereo not drawn)
The inhibition of the first is higher: 12% for the first, 1.7% for the second.

Compared with `CC1CCN(Cn2nc(-c3ccco3)n(-c3ccccc3)c2=S)CC1`, `CCCOc1ccc(/C(O)=C2\C(=O)C(=O)N(CCN3CCOCC3)C2c2ccc(C(C)C)cc2)cc1C` (stereo not drawn) is lower in inhibition: 6.9% for the first, -8.4% for the second.

First: COc1ccc(C2C(C(=O)c3cccs3)=C(O)C(=O)N2Cc2cccnc2)cc1OC (stereo not drawn)
Second: CCc1c(C)sc(NC(=O)C2C3C=CC(C3)C2C(=O)O)c1C(=O)OC(C)C (stereo not drawn)
The inhibition of the first is higher: -3.8% for the first, -6% for the second.
